From PubChem BioAssay
Only some compounds are listed: those with a hit (about 2.2% of all), similar ones and a draw of the others.
mIDH1 inhibitor = blocks human mutant IDH1 R132H enzyme; IDH1-R132H enzyme, NADPH consumption, diaphorase/resazurin fluorescence; 390,000 tested, 0.093% active; Potency, µM (top dose mostly 76.6 µM), for inactives: at the highest dose activity change, negative = inhibition, most hits filed as inhibitors; AID 602179; note: potency is the fitted concentration of half-maximal effect; % is set by controls: 0 for no effect and ±100 for the full control effect; nearly all actives have a fitted effect of over 65% in size
Target sequence (O75874 whole entry R132H, stated change not applied): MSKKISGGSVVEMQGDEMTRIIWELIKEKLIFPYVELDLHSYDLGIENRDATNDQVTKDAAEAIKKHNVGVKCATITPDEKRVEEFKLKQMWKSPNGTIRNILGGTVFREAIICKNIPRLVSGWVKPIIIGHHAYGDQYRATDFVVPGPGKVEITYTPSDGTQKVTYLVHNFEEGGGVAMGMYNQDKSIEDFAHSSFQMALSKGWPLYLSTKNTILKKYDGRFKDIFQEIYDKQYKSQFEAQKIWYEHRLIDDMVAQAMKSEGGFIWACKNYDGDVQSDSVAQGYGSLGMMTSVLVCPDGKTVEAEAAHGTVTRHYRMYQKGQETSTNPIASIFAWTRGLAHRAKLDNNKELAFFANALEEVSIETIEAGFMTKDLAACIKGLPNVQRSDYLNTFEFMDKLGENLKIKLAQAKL
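IDH1-R132H (0.5 ug/mL) preincubated 30 min with compound, then NADPH (0.016 mM) and alpha-KG (2 mM) added; 80 min at RT, pH 7.5. Remaining NADPH coupled via diaphorase/resazurin to fluorescence (540/590 nm); concentration-response curves normalized to no-enzyme control.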
ATXN2 expr inh = inhibitors of ATXN2 expression | Potency, µM (top dose mostly 57 µM), inactives show at the top dose activity change, negative = inhibition, most hits filed as inhibitors | HEK-293 ATXN2-luciferase reporter, luminescence, 24 h | 360,000 tested, 0.72% active; note: potency is the fitted concentration of half-maximal effect; % is set by controls: 0 for no effect and ±100 for the full control effect; nearly all actives have a fitted effect of over 55% in size
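qHTS (up to 57 uM final) was run with 24 h compound exposure of reporter cells at 37 °C. Each well was multiplexed: SteadyGlo luminescence measured ATXN2-luciferase expression after a fluorogenic Gly-Phe-AFC viability readout (25 uM final).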
HepG2 viability = kills HepG2 cells in TGF-b inhibitor counter-screen; HepG2 CAGA-GFP viability, ATP luminescence, 18 h; Potency, µM (top dose mostly 46.1 µM), for the others: at the top dose activity change, negative = cytotoxicity, most hits filed as cytotoxic; 410,000 tested, 0.76% active; AID 588856; note: potency is the fitted concentration of half-maximal effect
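CellTiter-Glo luminescence gave cytotoxicity after 18 hours at 37 degrees C. The cells were HepG2 CAGA-GFP in 1% FBS DMEM, stimulated with 500 pg/mL TGF-beta after compound addition. %Activity was normalised to no-cell wells (complete cell-killing) and DMSO (no toxicity), and curves were fitted and classified.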
ATXN viability = reduces viability in counter-screen for ATXN expression inhibitors | S2 cells (HEK-293 line with an ATXN2-luciferase reporter) viability, CellTiter-Fluor protease fluorescence, 24 h | Potency, µM (doses to about 56.7 µM), actives largely listed as cytotoxic | 400,000 tested, 0.49% active | AID 651635; note: potency is the fitted concentration of half-maximal effect; nearly all actives have a fitted effect of over 40% in size
LDHA inh = inhibitors of human lactate dehydrogenase A; activity change, % (values are at about 110 or 230 µM); purified LDHA, NADH/diaphorase-resazurin fluorescence; hits give low values; 480,000 tested, 0.15% active; AID 1347041; in the data active = activity change below about -30%; inconclusive = mostly about -25% to -30%;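 note: plate controls were DMSO wells for no effect and wells without enzyme for full effect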
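Human LDH5 (2 nM) was incubated with 0.06 mM NADH and 0.2 mM pyruvate for 5 min at room temperature in Tris pH 7.4. Remaining NADH was coupled through diaphorase/resazurin, and resorufin fluorescence was read at 0 and 20 min.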
TGFb inhibitor = inhibitors of TGF-b signaling. HepG2 CAGA-GFP TGF-b/SMAD3 reporter, GFP fluorescence, 18 h; TGF-beta stimulated, 500 pg/mL final. Potency, µM (titrated, usually from 46.1 µM), inactives show at the top dose activity, negative = inhibition, hits mostly inhibitors. 410,000 tested, 1.2% active. AID 588855; note: potency is the fitted concentration of half-maximal effect; % is set by controls: 0 for no effect and ±100 for the full control effect; nearly all actives have a fitted effect of over 65% in size
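Inhibition of TGF-beta-driven CAGA-GFP reporter expression in HEPG2 cells is measured by cellular GFP fluorescence after 18 h stimulation with 500 pg/mL recombinant TGF-beta in 1% FBS medium at 37 degrees C.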
Resorufin autofl = interferes with resorufin fluorescence in IDH1 counter-screen; shares compounds with mIDH1 inhibitor; Resorufin detection reagent fluorescence interference, cell-free; inhibition of signal, % at 51.2 µM; 750 tested, under 10 active;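 note: 0% = wells with normal resorufin and full inhibition = wells lacking resorufin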
WT IDH1 inh = selectivity of mutant IDH1 inhibitors: human wild-type IDH1 | shares compounds with mIDH1 inhibitor | WT IDH1 enzyme, NADPH diaphorase/resazurin fluorescence | Potency, µM (doses to about 115 µM), for the others: at the top dose activity change, negative = inhibition, hits mostly inhibitors | 750 tested, 9% active;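 note: potency is the fitted concentration of half-maximal effect; 0% = full WT IDH1 enzyme control and full inhibition = no enzyme wells; nearly all actives have a fitted effect of over 55% in size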
Target sequence (O75874 whole entry, looked up): as the sequence (O75874 whole entry R132H, stated change not applied) above, with H132R counted along it
IDH1 R132H conf = inhibits human mutant IDH1 enzyme in cherrypick confirmation. shares compounds with mIDH1 inhibitor. IDH1 R132H enzyme, NADPH diaphorase/resazurin fluorescence. Potency, µM (doses to about 76.6 µM), inactives show at the top dose activity change, negative = inhibition, most hits filed as inhibitors. 750 tested, 83% active. AID 624002; note: potency is the fitted concentration of half-maximal effect; nearly all actives have a fitted effect of over 50% in size
SKNSH spheroid = reduced viability of SK-N-SH 3D spheroids, orthogonal test. shares compounds with ATXN2 expr inh. SK-N-SH 3D spheroid viability, PI/Hoechst imaging, 72 h. Potency, µM (highest dose often 30.7 µM), usual class: inhibitors. 65 tested, 70% active
SJ-GBM2 3D tox = lowers viability of SJ-GBM2 3D spheroids; shares compounds with ATXN2 expr inh; SJ-GBM2 3D spheroid viability, PI/Hoechst imaging, 72 h; Potency, µM (doses to about 30.7 µM), actives largely listed as inhibitors; 65 tested, 80% active
Daoy 3D tox = kills Daoy spheroids in orthogonal 3D test; shares compounds with ATXN2 expr inh; 65 tested, 50% active; Potency, µM (top dose mostly 30.7 µM), hits mostly inhibitors; AID 1347137; Daoy 3D spheroid viability, PI/Hoechst imaging, 72 h
TC32 3D caspase = activates caspase in TC32 3D spheroids | AID 1347138 | TC32 3D spheroids, caspase-3/7 fluorescence imaging, 24 h | Potency, µM (series often up to 30.7 µM), most hits filed as inhibitors | 65 tested, 30% active | shares compounds with ATXN2 expr inh
TC32 spheroid = kills TC32 spheroids in orthogonal 3D test; AID 1347139; Potency, µM (series often up to 30.7 µM), most hits filed as inhibitors; 65 tested, 60% active; TC32 3D spheroid viability, PI/Hoechst imaging, 72 h; shares compounds with ATXN2 expr inh
MG63 3D tox = kills MG-63 (6-TG R) spheroids in orthogonal 3D test; shares compounds with ATXN2 expr inh; MG-63 (6-TG R) 3D spheroid viability, PI/Hoechst imaging, 72 h; Potency, µM (highest dose often 30.7 µM), most hits filed as inhibitors; 65 tested, 50% active; AID 1347140
RD spheroid = RD 3D spheroid viability loss. shares compounds with ATXN2 expr inh. RD rhabdomyosarcoma 3D spheroid viability, PI/Hoechst imaging, 72 h. Potency, µM (highest dose often 30.7 µM), hits mostly inhibitors. 65 tested, 50% active
An asterisk follows results filed as active; i = inactive; ? = inconclusive; . = no result shown. Unless noted, calls come from the whole dose curve; as a rule, active = well fitted curve in the direction sought with a large enough effect; inconclusive = small, poorly fitted or top-dose-only effect, or another doubt; inactive = no such curve, though single readings can be large; an effect the other way counts as inactive or inconclusive.

SMILES	mIDH1 inhibitor	ATXN2 expr inh	HepG2 viability	ATXN viability	LDHA inh	TGFb inhibitor	SKNSH spheroid	SJ-GBM2 3D tox	Daoy 3D tox	TC32 3D caspase	TC32 spheroid	MG63 3D tox	RD spheroid	others
CC(C)(O)Cn1c(NC(=O)c2ccc(-c3cn[nH]c3)s2)nc2cc(CN3CCOCC3)ccc21	.	6.1µM*	.	.	.	.	0.23µM*	0.23µM*	0.64µM*	1.3µM*	1µM*	1.4µM*	0.32µM*
CC(C)(C)[C@@H]1C=C(C(=O)Nc2ccccc2)O[C@H](OCc2ccc(CO)cc2)C1	45µM*	9%	-12%	i	-4	?	.	.	.	.	.	.	.	Resorufin autofl=-7;WT IDH1 inh=-5%;IDH1 R132H conf=25µM*
COC1=C2C[C@H](C)C[C@H](OC)[C@@H](O)[C@@H](C)C=C(C)[C@H](OC(N)=O)[C@@H](OC)C=CC=C(C)C(=O)NC(=CC1=O)C2=O	.	.	-41%	.	18	?	.	.	.	.	.	.	.
CCCCc1nc2cc(C=CC(=O)NO)ccc2n1CCN(CC)CC	.	113%	.	.	.	.	0.51µM*	0.91µM*	1.6µM*	?	1.4µM*	6.4µM*	1.6µM*
COC(=O)Nc1nc2ccc(S(=O)c3ccccc3)cc2[nH]1 (configuration not stated)	.	-12%	.	?	.	.	?	0.57µM*	?	?	0.64µM*	?	?
Cc1c2oc3c(C)ccc(C(=O)N[C@@H]4C(=O)N[C@H](C(C)C)C(=O)N5CCC[C@H]5C(=O)N(C)CC(=O)N(C)[C@@H](C(C)C)C(=O)O[C@@H]4C)c3nc-2c(C(=O)N[C@@H]2C(=O)N[C@H](C(C)C)C(=O)N3CCC[C@H]3C(=O)N(C)CC(=O)N(C)[C@@H](C(C)C)C(=O)O[C@@H]2C)c(N)c1=O	.	1µM*	.	?	.	.	0.0029µM*	0.018µM*	0.026µM*	?	0.032µM*	0.029µM*	0.02µM*
C[C@@]12O[C@@H](C[C@]1(O)CO)n1c3ccccc3c3c4c(c5c6ccccc6n2c5c31)CNC4=O	.	3.1µM*	.	.	.	.	1.4µM*	0.14µM*	1.1µM*	2.6µM*	5.1µM*	13µM*	8.1µM*
CCC(=O)C1=C(c2ccc(Cl)c(Cl)c2)N(C(=O)CC)n2cnnc2S1	.	.	.	.	2	.	.	.	.	.	.	.	.
CN(C)/N=N/c1nc[nH]c1C(N)=O	.	-27%	.	i	.	.	i	?	i	i	i	i	i
COc1ccc(/C=N/NC(=O)C2CC2)cc1	.	.	.	.	8	.	.	.	.	.	.	.	.
CC(C)CNC(=O)NCC(=O)N1CCc2ccccc21	.	.	.	.	7	.	.	.	.	.	.	.	.
Cc1nc([N+](=O)[O-])c(Br)n1CC(=O)c1ccc2ccccc2c1	?	?	10µM*	32µM*	1	?	.	.	.	.	.	.	.	Resorufin autofl=2;WT IDH1 inh=?;IDH1 R132H conf=28µM*
CCOc1ccccc1NC(=O)C1CCCN1C(=O)c1cccs1 (configuration not stated)	0%	-2%	0%	i	-8	10%	.	.	.	.	.	.	.
O=C(Cc1csc2nc(-c3ccccc3)cn12)NCc1ccc(F)cc1	-21%	4%	3%	i	-11	-2%	.	.	.	.	.	.	.
COC(=O)c1c(C)[nH]c(C(=O)CN2C(=O)C3CC=CCC3C2=O)c1C (configuration not stated)	2%	27%	0%	i	1	-1%	.	.	.	.	.	.	.
Nc1ccn([C@@H]2O[C@H](CO)[C@H](O)C2(F)F)c(=O)n1	.	0.22µM*	.	.	.	.	?	0.14µM*	?	i	0.32µM*	0.57µM*	?
O=C(Nc1ccc(N2CCN(C(=O)c3cccs3)CC2)c(Cl)c1)c1ccco1	0%	-16%	-14%	i	1	-7%	.	.	.	.	.	.	.
COC1=C2C[C@@H](C)C[C@H](OC)[C@@H](O)[C@@H](C)C=C(C)[C@H](OC(N)=O)[C@@H](OC)C=CC=C(C)C(=O)NC(=CC1=O)C2=O	.	0.77µM*	.	.	.	.	1.6µM*	1.6µM*	6.4µM*	?	1.1µM*	i	0.72µM*
CN(CC(=O)Nc1ccc(Cl)cc1)Cc1cc(Cl)cc2c1OCOC2	.	.	.	.	-2	.	.	.	.	.	.	.	.
COc1ccc(CCN2C(=O)c3[nH]nc(-c4ccccc4O)c3C2c2ccc(O)c(OC)c2)cc1 (configuration not stated)	-7%	.	-30%	.	5	?	.	.	.	.	.	.	.
